Source: PubChem BioAssay (EPA / NIEHS)
Active and inactive are the calls of the source. Rule for the calls: active = hit-call score of the fitted dose curve at least 0.9, where 1 is the maximum; inactive = score below 0.9.

Key:
[1] = BSK_KF3CT_SRB: Viability Assessment in the BioMAP Diversity Plus: KF3CT Assay (AID 2283069); settings: primary human keratinocytes with fibroblasts;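 note: total protein by sulforhodamine B staining as a cytotoxicity measure; read 24 h after compound addition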
Summary of the method: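 SRB read-out at 560 nm (0.1% stain, TCA-fixed cells) gauges overt cytotoxicity in a human skin keratinocyte–fibroblast co-culture 24 h post-dosing. Signal change was fitted bidirectionally relative to DMSO control.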

[2] = read-out: Interleukin-1 alpha (IL1a), IL1A (gene 3552); experiment: BSK_KF3CT_IL1a: BioMAP Diversity Plus: KF3CT Assay for Interleukin-1 alpha (IL1a) Biomarker Activity (AID 2283070); settings: primary human keratinocytes with fibroblasts; actives raise or lower the signal
Summary of the method: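 Primary skin co-culture (keratinocytes, foreskin fibroblasts), 24 h exposure; ELISA for IL-1a; bidirectional curve fit vs DMSO.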

[3] = read-out: TIMP metallopeptidase inhibitor 2 (TIMP2), TIMP2 (gene 7077); experiment: BSK_KF3CT_TIMP2: BioMAP Diversity Plus: KF3CT Assay for TIMP metallopeptidase inhibitor 2 (TIMP2) Biomarker Activity (AID 2283071); settings: primary human keratinocytes with fibroblasts; actives raise or lower the signal
Summary of the method: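 Chemicals were dosed onto human skin primary co-cultures of keratinocytes and foreskin fibroblasts, and TIMP-2 was measured by ELISA after 24 hours. Activity in either direction was fitted relative to DMSO.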

[4] = read-out: Transforming growth factor beta 1 (TGFb1), TGFB1 (gene 7040); experiment: BSK_KF3CT_TGFb1: BioMAP Diversity Plus: KF3CT Assay for Transforming growth factor beta 1 (TGFb1) Biomarker Activity (AID 2283072); settings: primary human keratinocytes with fibroblasts; actives raise or lower the signal
Summary of the method: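 KF3CT co-culture (keratinocytes + fibroblasts), 24 h exposure → TGF-b1 ELISA → bidirectional fit, DMSO = baseline. Parallel SRB total-protein staining (0.1% SRB, 10% TCA fixation, 560 nm) for cytotoxicity.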

[5] = read-out: C-C motif chemokine 2 (Homo sapiens) (UniProt P13500); experiment: BSK_KF3CT_MCP1: BioMAP Diversity Plus: KF3CT Assay for Monocyte Chemoattractant Protein 1 (MCP1/CCL2) Biomarker Activity (AID 2283073); settings: primary human keratinocytes with fibroblasts; actives raise or lower the signal
Summary of the method: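 Human keratinocyte plus foreskin fibroblast primary co-culture exposed to chemical for 24 h. MCP-1 levels measured by ELISA. Bidirectional curve fitting relative to DMSO negative control as baseline.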

[6] = read-out: Matrix Metallopeptidase 9 (MMP9), MMP9 (gene 4318); experiment: BSK_KF3CT_MMP9: BioMAP Diversity Plus: KF3CT Assay for Matrix Metallopeptidase 9 (MMP9) Biomarker Activity (AID 2283074); settings: primary human keratinocytes with fibroblasts; actives raise or lower the signal;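 for AC50: MMP9 protein level quantified by ELISA in the co-culture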
Summary of the method: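 ELISA read-out of MMP-9 at 24 h post-dosing in a co-culture of human skin keratinocytes and foreskin fibroblasts. Gain or loss of signal was fitted in both directions against DMSO.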

[7] = read-out: urokinase plasminogen activator (uPA), PLAU (gene 5328); experiment: BSK_KF3CT_uPA: BioMAP Diversity Plus: KF3CT Assay for urokinase plasminogen activator (uPA) Biomarker Activity (AID 2283075); settings: primary human keratinocytes with fibroblasts; actives raise or lower the signal
Summary of the method: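 Skin co-culture (keratinocytes + foreskin fibroblasts), human primary; 24 h post-dose; uPA by ELISA; gain/loss fit vs DMSO baseline.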

CD40, CD40 (gene 958) [8] = experiment: BSK_LPS_CD40: BioMAP Diversity Plus: LPS Assay for CD40 Biomarker Activity (AID 2283076); settings: primary human HUVEC with PBMC; actives raise or lower the signal
Summary of the method: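 Primary human umbilical vein endothelial cells co-cultured with peripheral blood mononuclear cells, LPS-stimulated, were dosed with chemical and read 24 h later. CD40 levels were measured by ELISA and fitted bidirectionally against DMSO as negative control and baseline.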

[9] = read-out: E-selectin (Homo sapiens) (UniProt P16581); experiment: BSK_LPS_Eselectin: BioMAP Diversity Plus: LPS Assay for Eselectin Biomarker Activity (AID 2283077); settings: primary human HUVEC with PBMC; actives raise or lower the signal
Summary of the method: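 Human umbilical vein endothelial cells co-cultured with peripheral blood mononuclear cells under LPS stimulation; E-selectin measured by ELISA 24 h after chemical dosing. Activity fitted bidirectionally against DMSO as negative control and baseline.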

[10] = read-out: Interleukin-8 (IL8), CXCL8 (gene 3576); experiment: BSK_LPS_IL8: BioMAP Diversity Plus: LPS Assay for Interleukin-8 (IL8) Biomarker Activity (AID 2283078); settings: primary human HUVEC with PBMC; actives raise or lower the signal
Summary of the method: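 Human umbilical vein endothelial cells co-cultured with PBMC were stimulated with LPS; IL-8 levels were measured by ELISA 24 h after chemical dosing. Activity was fitted bidirectionally against DMSO as negative control and baseline.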

[11] = BSK_LPS_SRB: Viability Assessment in the BioMAP Diversity Plus: LPS Assay (AID 2283079); settings: primary human HUVEC with PBMC;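 note: total protein by sulforhodamine B absorbance as a cytotoxicity measure; measured one day after compound addition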
Summary of the method: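 Human umbilical vein endothelial cells co-cultured with PBMC (LPS system) were dosed for 24 h. Total protein was stained with 0.1% sulforhodamine B after 10% TCA fixation, read at 560 nm, and fitted bidirectionally against DMSO baseline.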

[12] = read-out: Interleukin-1 alpha (IL1a), IL1A (gene 3552); experiment: BSK_LPS_IL1a: BioMAP Diversity Plus: LPS Assay for Interleukin-1 alpha (IL1a) Biomarker Activity (AID 2283080); settings: primary human HUVEC with PBMC; actives raise or lower the signal
Summary of the method: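 Human umbilical vein endothelial cells co-cultured with peripheral blood mononuclear cells were LPS-stimulated and exposed to test chemicals for 24 h. IL-1 alpha was quantified by ELISA, with bidirectional curve fitting against DMSO as the negative control and baseline.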

[13] = read-out: Monocyte Chemoattractant Protein-1 (MCP1), CCL2 (gene 6347); experiment: BSK_LPS_MCP1: BioMAP Diversity Plus: LPS Assay for Monocyte Chemoattractant Protein-1 (MCP1) Biomarker Activity (AID 2283081); settings: primary human HUVEC with PBMC; actives raise or lower the signal;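 for AC50: secreted MCP-1 protein quantified by ELISA in culture supernatant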
Summary of the method: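 HUVEC plus PBMC co-culture (human primary cells, LPS system) exposed to test chemical for 24 h; MCP-1 measured by ELISA. Bidirectional curve fitting against DMSO baseline; parallel SRB total-protein staining flags overt cytotoxicity.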

[14] = BSK_LPS_PGE2: BioMAP Diversity Plus: LPS Assay for Prostaglandin E2 (PGE2) Biomarker Activity (AID 2283082); settings: primary human HUVEC with PBMC; actives raise or lower the signal;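 for AC50: secreted prostaglandin E2 measured by ELISA in LPS-stimulated co-culture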
Summary of the method: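 Compounds were added to the LPS co-culture of endothelium and PBMC, and PGE2 was measured by ELISA after 24 h. Responses in either direction were fitted with DMSO as baseline.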

[15] = read-out: Macrophage colony-stimulating factor (MCSF), CSF1 (gene 1435); experiment: BSK_LPS_MCSF: BioMAP Diversity Plus: LPS Assay for Macrophage colony-stimulating factor (MCSF) Biomarker Activity (AID 2283083); settings: primary human HUVEC with PBMC; actives raise or lower the signal
Summary of the method: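 Human umbilical vein endothelial cells co-cultured with peripheral blood mononuclear cells were exposed to compound for 24 h. M-CSF levels were measured by ELISA, and bidirectional curve fitting used DMSO as the negative control and baseline.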

[16] = read-out: Tissue Factor, F3 (gene 2152); experiment: BSK_LPS_TissueFactor: BioMAP Diversity Plus: LPS Assay for Tissue Factor Biomarker Activity (AID 2283084); settings: primary human HUVEC with PBMC; actives raise or lower the signal
Summary of the method: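 Human umbilical vein endothelial cells co-cultured with peripheral blood mononuclear cells were dosed and stimulated with LPS. Cell-surface CD142 was quantified by ELISA at 24 h. Activity was fitted bidirectionally against DMSO baseline.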

[17] = read-out: Tumor necrosis factor (Homo sapiens) (UniProt P01375); experiment: BSK_LPS_TNFa: BioMAP Diversity Plus: LPS Assay for Tumour Necrosis Factor alpha (TNFa) Biomarker Activity (AID 2283085); settings: primary human HUVEC with PBMC; actives raise or lower the signal;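 for AC50: TNFa protein level quantified by ELISA in the co-culture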
Summary of the method: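 Cells (umbilical vein endothelium plus peripheral blood mononuclear cells) were dosed with chemical, incubated 24 h, then TNFa was quantified by ELISA; values derive from bidirectional fitting with DMSO as baseline.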

[18] = read-out: Vascular cell adhesion molecule 1 (VCAM1), VCAM1 (gene 7412); experiment: BSK_LPS_VCAM1: BioMAP Diversity Plus: LPS Assay for Vascular cell adhesion molecule 1 (VCAM1) Biomarker Activity (AID 2283086); settings: primary human HUVEC with PBMC; actives raise or lower the signal
Summary of the method: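 Cells are dosed in an LPS-stimulated endothelial/mononuclear co-culture and, after 24 h, VCAM-1 is quantified by ELISA. Activity in either direction is fitted relative to the DMSO negative control.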

CD38, CD38 (gene 952) = experiment: BSK_SAg_CD38: BioMAP Diversity Plus: SAg Assay for CD38 Biomarker Activity (AID 2283087); settings: primary human HUVEC with PBMC; actives raise or lower the signal
Summary of the method: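 CD38 quantified by ELISA (fluorescence) in a superantigen-activated endothelial cell–PBMC co-culture at 24 h post-dose. Activity fitted in both directions relative to DMSO; parallel SRB and Alamar Blue cytotoxicity read-outs.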

CD40, CD40 (gene 958) [19] = experiment: BSK_SAg_CD40: BioMAP Diversity Plus: SAg Assay for CD40 Biomarker Activity (AID 2283088); settings: primary human HUVEC with PBMC; actives raise or lower the signal
Summary of the method: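 Human umbilical vein endothelial cells co-cultured with PBMC; CD40 levels measured by ELISA with fluorescence read-out 24 h after chemical dosing. Gain or loss of signal fitted bidirectionally against DMSO baseline.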

Measured: AC50

Chain of Tumor necrosis factor (Homo sapiens) (P01375 whole entry, looked up): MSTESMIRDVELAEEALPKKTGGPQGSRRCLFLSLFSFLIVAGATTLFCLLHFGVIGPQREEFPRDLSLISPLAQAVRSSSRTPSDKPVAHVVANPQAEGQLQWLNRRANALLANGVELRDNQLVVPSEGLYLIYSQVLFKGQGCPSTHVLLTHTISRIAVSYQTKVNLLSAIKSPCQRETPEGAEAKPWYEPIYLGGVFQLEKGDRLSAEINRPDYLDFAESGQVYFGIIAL
Chain of E-selectin (Homo sapiens) (P16581 whole entry, looked up): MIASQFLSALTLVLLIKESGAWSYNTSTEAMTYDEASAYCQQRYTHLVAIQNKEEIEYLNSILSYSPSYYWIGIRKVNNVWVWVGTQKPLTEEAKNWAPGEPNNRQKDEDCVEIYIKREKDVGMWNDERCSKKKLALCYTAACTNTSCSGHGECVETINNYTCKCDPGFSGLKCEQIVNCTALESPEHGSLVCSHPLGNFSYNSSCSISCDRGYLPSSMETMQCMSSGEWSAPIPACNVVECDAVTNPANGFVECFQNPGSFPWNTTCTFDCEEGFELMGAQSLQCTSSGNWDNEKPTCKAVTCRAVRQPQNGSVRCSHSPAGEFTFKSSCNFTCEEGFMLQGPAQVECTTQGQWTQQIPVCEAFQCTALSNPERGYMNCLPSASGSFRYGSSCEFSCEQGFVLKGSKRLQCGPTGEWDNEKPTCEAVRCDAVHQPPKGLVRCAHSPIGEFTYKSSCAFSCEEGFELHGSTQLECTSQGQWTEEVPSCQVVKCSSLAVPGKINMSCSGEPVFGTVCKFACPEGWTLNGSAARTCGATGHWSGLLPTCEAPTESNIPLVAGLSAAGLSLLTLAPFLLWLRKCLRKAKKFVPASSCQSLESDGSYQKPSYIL

O=Cc1cccc(Oc2ccccc2)c1
not listed: CD40, CD40 (gene 958) [19]
inactive: all other assays above

CCN1CCC2(CC1)COc1cc3c(cc12)N(C(=O)c1ccc(-c2ccc(-c4nnc(C)o4)cc2C)cc1)CC3
active: [1] 20.8 µM | [2] 31.4 µM | [3] 17.9 µM | [4] 18.7 µM | [5] 27 µM | [6] 14.3 µM | [7] 29.9 µM | CD40, CD40 (gene 958) [8] 9.75 µM | [9] 29.3 µM | [10] 14.1 µM | [11] 14.7 µM | [12] 9.03 µM | [13] 16.8 µM | [15] 16.7 µM | [16] 18.7 µM | [17] 14.3 µM | [18] 22.6 µM | CD38, CD38 (gene 952) 12.8 µM

CCCCCCCCC(=O)NCc1ccc(O)c(OC)c1
active: [12] 0.1 µM
not listed: [14] | CD40, CD40 (gene 958) [19]
inactive: all other assays above

CN(C)N=O
not listed: CD40, CD40 (gene 958) [19]
inactive: all other assays above

CC(C)(OO)c1ccccc1
not listed: CD40, CD40 (gene 958) [19]
inactive: all other assays above

NC(=O)O
inactive: all assays above

Nc1ccc(-c2ccc(N)c(Cl)c2)cc1Cl
active: [6] 4.21 µM | [11] 7.78 µM | [18] 1.85 µM
not listed: CD40, CD40 (gene 958) [19]
inactive: all other assays above

COP(=S)(OC)Oc1cc(Cl)c(Cl)cc1Cl
active: [3] 32.2 µM | [4] 36.3 µM | [17] 32.6 µM
inactive: all other assays above

CC(=O)C(Cl)C(=O)N(C)C (stereo unspecified)
active: [2] 13.9 µM | CD40, CD40 (gene 958) [8] 15.5 µM | [9] 15.4 µM | [10] 13.6 µM | [12] 14.4 µM | [13] 27 µM | [14] 7.26 µM | [15] 11.8 µM | [16] 9.35 µM | [17] 9.78 µM | [18] 20 µM | CD38, CD38 (gene 952) 20 µM
inactive: [1] | [3] | [4] | [5] | [6] | [7] | [11]
